# Source: article PMC11574364
# Experiments:
# Assay in all cases: protein domain microarray probed with biotinylated miRNA; Domain array: 20 mM Tris-HCl pH 7.4, 200 mM KCl, 0.2 mM EDTA, 0.05% NP40, 2 ug/ul heparin, overnight 4 C. ORF array: PBS pH 7.0 with RNase inhibitor, 100 ng RNA; high values mean tight binding
# Conditions in all cases: ssRNA
# hnRNP K(3) = hnRNP K(3) (Homo sapiens, UniProt P61978)
# RBM35A = biological target: T1, RBM35A (Homo sapiens, UniProt Q6NXG1)
# T1 sequence: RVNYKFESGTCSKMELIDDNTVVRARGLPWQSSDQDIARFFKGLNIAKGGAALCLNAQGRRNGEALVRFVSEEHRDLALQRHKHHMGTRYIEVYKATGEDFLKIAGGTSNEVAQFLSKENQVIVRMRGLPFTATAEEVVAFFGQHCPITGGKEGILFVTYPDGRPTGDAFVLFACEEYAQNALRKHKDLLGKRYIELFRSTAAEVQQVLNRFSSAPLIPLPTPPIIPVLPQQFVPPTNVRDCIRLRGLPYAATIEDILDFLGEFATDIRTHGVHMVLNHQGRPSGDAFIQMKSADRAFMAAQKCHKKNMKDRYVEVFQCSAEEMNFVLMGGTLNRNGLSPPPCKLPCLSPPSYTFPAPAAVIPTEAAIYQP
# RKHD2(1-2) = biological target: T2, RKHD2(1-2) (Homo sapiens, UniProt Q5U5Q3)
# T2 sequence: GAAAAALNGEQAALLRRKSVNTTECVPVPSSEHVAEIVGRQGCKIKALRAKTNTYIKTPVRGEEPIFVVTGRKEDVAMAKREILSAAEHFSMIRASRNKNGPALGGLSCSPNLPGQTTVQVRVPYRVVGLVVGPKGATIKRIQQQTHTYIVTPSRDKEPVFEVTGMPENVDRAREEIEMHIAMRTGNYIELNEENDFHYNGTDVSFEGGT
# RBM35B = biological target: T3, RBM35B (Homo sapiens, UniProt Q9H6T0)
# T3 sequence: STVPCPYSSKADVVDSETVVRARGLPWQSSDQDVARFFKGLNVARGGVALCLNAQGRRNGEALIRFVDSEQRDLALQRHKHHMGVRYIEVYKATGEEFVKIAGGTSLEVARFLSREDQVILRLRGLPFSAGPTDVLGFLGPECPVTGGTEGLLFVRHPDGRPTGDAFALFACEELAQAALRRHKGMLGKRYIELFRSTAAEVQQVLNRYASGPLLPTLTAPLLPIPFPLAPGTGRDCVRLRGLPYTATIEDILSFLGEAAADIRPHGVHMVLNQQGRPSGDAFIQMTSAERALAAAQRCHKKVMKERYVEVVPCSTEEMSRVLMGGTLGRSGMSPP
# TAF15 = TAF15 (Homo sapiens, UniProt Q92804)
# Chain of TAF15 (Q92804 215-340): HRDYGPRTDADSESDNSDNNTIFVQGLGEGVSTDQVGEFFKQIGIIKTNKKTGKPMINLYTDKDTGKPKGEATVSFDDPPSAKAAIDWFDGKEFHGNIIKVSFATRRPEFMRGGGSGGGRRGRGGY
# RBM6 = biological target: T4, RBM6 (Homo sapiens, UniProt P78332)
# T4 sequence: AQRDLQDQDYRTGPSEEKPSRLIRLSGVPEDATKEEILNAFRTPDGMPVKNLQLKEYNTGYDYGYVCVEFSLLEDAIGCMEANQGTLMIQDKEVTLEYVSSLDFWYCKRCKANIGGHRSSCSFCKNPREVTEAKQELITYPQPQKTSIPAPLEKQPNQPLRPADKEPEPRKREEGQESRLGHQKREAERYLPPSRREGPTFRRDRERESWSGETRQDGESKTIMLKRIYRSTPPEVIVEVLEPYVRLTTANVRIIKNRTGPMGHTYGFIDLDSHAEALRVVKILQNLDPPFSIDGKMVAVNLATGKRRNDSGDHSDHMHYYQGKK
# RBM23 = biological target: T5, RBM23 (Homo sapiens, UniProt Q86U06)
# T5 sequence: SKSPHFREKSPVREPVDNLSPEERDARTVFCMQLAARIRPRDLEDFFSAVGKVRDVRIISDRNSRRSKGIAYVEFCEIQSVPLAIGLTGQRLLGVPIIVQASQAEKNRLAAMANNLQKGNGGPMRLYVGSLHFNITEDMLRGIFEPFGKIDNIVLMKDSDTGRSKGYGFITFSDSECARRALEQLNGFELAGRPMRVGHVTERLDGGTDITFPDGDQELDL
# KHDRBS2 = biological target: T6, KHDRBS2 (Homo sapiens, UniProt Q5VWX1)
# T6 sequence: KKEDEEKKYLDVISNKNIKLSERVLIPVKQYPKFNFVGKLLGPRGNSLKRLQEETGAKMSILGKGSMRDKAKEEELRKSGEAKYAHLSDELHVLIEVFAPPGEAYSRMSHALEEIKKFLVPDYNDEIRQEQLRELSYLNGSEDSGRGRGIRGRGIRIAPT
# RBM12B(1-3) = biological target: T7, RBM12B(1-3) (Homo sapiens, UniProt Q8IXT5)
# T7 sequence: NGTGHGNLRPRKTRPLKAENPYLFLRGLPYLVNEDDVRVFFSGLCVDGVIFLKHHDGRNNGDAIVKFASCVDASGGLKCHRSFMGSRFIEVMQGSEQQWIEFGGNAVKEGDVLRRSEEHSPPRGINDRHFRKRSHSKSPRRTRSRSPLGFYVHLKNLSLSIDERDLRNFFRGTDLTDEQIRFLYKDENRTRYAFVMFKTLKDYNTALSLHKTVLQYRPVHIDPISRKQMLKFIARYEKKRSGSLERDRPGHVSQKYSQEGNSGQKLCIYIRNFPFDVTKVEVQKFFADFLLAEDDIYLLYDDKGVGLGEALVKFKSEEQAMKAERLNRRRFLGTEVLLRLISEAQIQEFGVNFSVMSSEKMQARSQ
# RED1(2)/ADARB1 = RED1(2)/ADARB1 (Homo sapiens, UniProt P78563)
# FBP3(1-4) = FBP3(1-4) (Homo sapiens, UniProt Q96I24)
# Chain of FBP3(1-4) (Q96I24 57-441): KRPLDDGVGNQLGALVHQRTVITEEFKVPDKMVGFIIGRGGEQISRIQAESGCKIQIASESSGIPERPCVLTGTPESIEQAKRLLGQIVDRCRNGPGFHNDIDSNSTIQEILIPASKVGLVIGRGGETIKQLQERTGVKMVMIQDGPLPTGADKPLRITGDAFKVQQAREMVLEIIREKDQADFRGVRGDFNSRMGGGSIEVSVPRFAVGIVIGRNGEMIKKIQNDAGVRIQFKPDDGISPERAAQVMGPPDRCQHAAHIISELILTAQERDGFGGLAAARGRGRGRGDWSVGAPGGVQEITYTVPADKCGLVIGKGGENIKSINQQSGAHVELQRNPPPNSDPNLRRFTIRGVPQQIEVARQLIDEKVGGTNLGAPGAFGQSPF
# IGF2BP3(3-4) = IGF2BP3(3-4) (Homo sapiens, UniProt O00425)
# Chain of IGF2BP3(3-4) (O00425 387-579): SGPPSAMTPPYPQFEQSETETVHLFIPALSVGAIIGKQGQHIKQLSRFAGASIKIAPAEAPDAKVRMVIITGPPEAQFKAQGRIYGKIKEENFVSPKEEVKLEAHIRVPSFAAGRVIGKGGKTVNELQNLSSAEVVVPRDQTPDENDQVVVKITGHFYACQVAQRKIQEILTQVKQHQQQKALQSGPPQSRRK
# DGCR8 = biological target: T8, DGCR8 (Homo sapiens, UniProt Q8WYQ5)
# T8 sequence: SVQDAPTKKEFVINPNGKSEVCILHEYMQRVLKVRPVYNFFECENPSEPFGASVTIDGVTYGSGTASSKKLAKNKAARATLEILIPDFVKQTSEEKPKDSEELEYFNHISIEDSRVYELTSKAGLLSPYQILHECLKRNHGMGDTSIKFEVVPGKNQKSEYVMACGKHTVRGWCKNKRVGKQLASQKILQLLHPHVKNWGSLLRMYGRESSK
# QKI = biological target: T9, QKI (Homo sapiens, UniProt Q96PU8)
# T9 sequence: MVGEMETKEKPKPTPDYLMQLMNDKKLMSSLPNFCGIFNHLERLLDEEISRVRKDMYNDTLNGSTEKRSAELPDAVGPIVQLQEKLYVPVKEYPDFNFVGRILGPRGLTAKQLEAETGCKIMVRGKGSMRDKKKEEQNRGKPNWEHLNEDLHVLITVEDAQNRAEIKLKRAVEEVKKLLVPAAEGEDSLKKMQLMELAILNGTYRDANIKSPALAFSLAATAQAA
# ADARB2(2) = biological target: T10, ADARB2(2) (Homo sapiens, UniProt Q9NS39)
# T10 sequence: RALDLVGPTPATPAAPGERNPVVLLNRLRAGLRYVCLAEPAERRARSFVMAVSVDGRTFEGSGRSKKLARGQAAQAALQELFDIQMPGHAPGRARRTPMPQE
# Chain of hnRNP K(3) (P61978 369-463): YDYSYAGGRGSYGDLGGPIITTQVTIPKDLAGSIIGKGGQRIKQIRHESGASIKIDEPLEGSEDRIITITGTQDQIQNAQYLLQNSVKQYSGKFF
sequence,measurement,setting,value
UGAGGUAGUAGGUUGUAUAGUU,binding signal,hnRNP K(3),52.1 ± 3.1 fluorescence intensity
same,binding signal,RBM35A,521 ± 7.45 fluorescence intensity
same,binding signal,RKHD2(1-2),509.4 ± 2.09 fluorescence intensity
same,binding signal,RBM35B,31.4 ± 1.56 fluorescence intensity
same,binding signal,TAF15,54.7 ± 13.8 fluorescence intensity
same,binding signal,RBM6,20.3 ± 1.75 fluorescence intensity
same,binding signal,RBM23,162.15 ± 0.134 fluorescence intensity
same,binding signal,KHDRBS2,388 ± 52.1 fluorescence intensity
same,binding signal,RBM12B(1-3),44.5 ± 1.46 fluorescence intensity
same,binding signal,RED1(2)/ADARB1,25 ± 0.453 fluorescence intensity
same,binding signal,FBP3(1-4),38 ± 4.14 fluorescence intensity
same,binding signal,IGF2BP3(3-4),29.1 ± 0.552 fluorescence intensity
same,binding signal,DGCR8,38.6 ± 3.32 fluorescence intensity
same,binding signal,QKI,20.4 ± 2.35 fluorescence intensity
CAGUGCAAUGAUGAAAGGGCAU,binding signal,hnRNP K(3),294 ± 10.8 fluorescence intensity
same,binding signal,RBM35A,1310 ± 17.7 fluorescence intensity
same,binding signal,RKHD2(1-2),486 ± 53.7 fluorescence intensity
same,binding signal,RBM35B,135 ± 1.71 fluorescence intensity
same,binding signal,TAF15,104 ± 15.9 fluorescence intensity
same,binding signal,RBM6,107 ± 6.4 fluorescence intensity
same,binding signal,RBM23,199 ± 29.6 fluorescence intensity
same,binding signal,KHDRBS2,1440 ± 198 fluorescence intensity
same,binding signal,RBM12B(1-3),194 ± 28.6 fluorescence intensity
same,binding signal,RED1(2)/ADARB1,68.1 ± 3.97 fluorescence intensity
same,binding signal,ADARB2(2),32.5 ± 3.78 fluorescence intensity
same,binding signal,FBP3(1-4),52.55 ± 0.495 fluorescence intensity
same,binding signal,IGF2BP3(3-4),53.6 ± 2.39 fluorescence intensity
same,binding signal,DGCR8,102 ± 2.74 fluorescence intensity
same,binding signal,QKI,37.7 ± 8.53 fluorescence intensity
UAGCUUAUCAGACUGAUGUUGA,binding signal,hnRNP K(3),79.6 ± 1.76 fluorescence intensity
same,binding signal,RBM35A,26.4 ± 2.09 fluorescence intensity
same,binding signal,RKHD2(1-2),234 ± 5.59 fluorescence intensity
same,binding signal,RBM23,26.5 ± 5.48 fluorescence intensity
same,binding signal,KHDRBS2,463 ± 19.2 fluorescence intensity
UGAGGUAGUAGGUUGUAUGGUU,binding signal,hnRNP K(3),199 ± 15.1 fluorescence intensity
same,binding signal,RBM35A,1320 ± 26.9 fluorescence intensity
same,binding signal,RKHD2(1-2),733 ± 12 fluorescence intensity
same,binding signal,RBM35B,193.1 ± 0.566 fluorescence intensity
same,binding signal,TAF15,588 ± 28.9 fluorescence intensity
same,binding signal,RBM6,550 ± 31 fluorescence intensity
same,binding signal,RBM23,843 ± 102 fluorescence intensity
same,binding signal,KHDRBS2,842 ± 171 fluorescence intensity
same,binding signal,RBM12B(1-3),324 ± 46.5 fluorescence intensity
same,binding signal,RED1(2)/ADARB1,87.6 ± 3.8 fluorescence intensity
same,binding signal,ADARB2(2),59.45 ± 0.594 fluorescence intensity
same,binding signal,FBP3(1-4),77.1 ± 5.85 fluorescence intensity
same,binding signal,IGF2BP3(3-4),96.125 ± 0.0778 fluorescence intensity
same,binding signal,DGCR8,110 ± 8.32 fluorescence intensity
same,binding signal,QKI,33.2 ± 5.98 fluorescence intensity
AGAGGUAGUAGGUUGCAUAGUU,binding signal,hnRNP K(3),181 ± 4.45 fluorescence intensity
same,binding signal,RBM35A,2590 ± 119 fluorescence intensity
same,binding signal,RKHD2(1-2),874 ± 10.7 fluorescence intensity
same,binding signal,RBM35B,170 ± 4.31 fluorescence intensity
same,binding signal,TAF15,299 ± 23.1 fluorescence intensity
same,binding signal,RBM6,491 ± 28 fluorescence intensity
same,binding signal,RBM23,644 ± 79.1 fluorescence intensity
same,binding signal,KHDRBS2,1300 ± 14.4 fluorescence intensity
same,binding signal,RBM12B(1-3),274 ± 48.6 fluorescence intensity
same,binding signal,RED1(2)/ADARB1,73.3 ± 1.94 fluorescence intensity
same,binding signal,ADARB2(2),23.8 ± 11.5 fluorescence intensity
same,binding signal,FBP3(1-4),63.6 ± 6.09 fluorescence intensity
same,binding signal,IGF2BP3(3-4),64.5 ± 3.37 fluorescence intensity
same,binding signal,DGCR8,130 ± 1.15 fluorescence intensity
same,binding signal,QKI,33.1 ± 1.25 fluorescence intensity
UGAGGUAGUAGGUUGUGUGGUU,binding signal,hnRNP K(3),291 ± 3.08 fluorescence intensity
same,binding signal,RBM35A,1439 ± 11.1 fluorescence intensity
same,binding signal,RKHD2(1-2),680.7 ± 1.67 fluorescence intensity
same,binding signal,RBM35B,287 ± 29.8 fluorescence intensity
same,binding signal,TAF15,662 ± 122 fluorescence intensity
same,binding signal,RBM6,453 ± 28.5 fluorescence intensity
same,binding signal,RBM23,678.5 ± 0.919 fluorescence intensity
same,binding signal,KHDRBS2,1190 ± 18.7 fluorescence intensity
same,binding signal,RBM12B(1-3),329 ± 27.9 fluorescence intensity
same,binding signal,RED1(2)/ADARB1,143.2 ± 0.375 fluorescence intensity
same,binding signal,ADARB2(2),85.94 ± 0.24 fluorescence intensity
same,binding signal,FBP3(1-4),107 ± 3.19 fluorescence intensity
same,binding signal,IGF2BP3(3-4),169 ± 5.85 fluorescence intensity
same,binding signal,DGCR8,212.8 ± 0.537 fluorescence intensity
same,binding signal,QKI,66.4 ± 1.27 fluorescence intensity
